Results: PubChem BioAssay AID1159580 (chemical genetic matrix, 2015)
“And” between values parts separate entries of the source, which are not always exact repeats. Equal values may be shown once. The campaign covered roughly 5,500 compounds. About 2,000 (36%) were called active. Not shown: some 18% with an inconclusive outcome. Cut-off read from the data, not from the text of the source: active = normalized growth mostly below about 0.91 (no sharp cut-off); inconclusive = no clear call, values can overlap the other calls; inactive = mostly above about 0.92. The list shows a part of the results.

Assay: chemical genetic growth profiling, strain panel (AID 1159580);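 note: tested at 20 µM; growth read once vehicle control cultures reached saturation at 30 °C; 1 = growth at the plate median or of vehicle wells; lower values mean less growth of the strain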
Settings: S. cerevisiae deletion strains, growth OD

Measured: normalized growth

C=CCN1CC[C@]23c4c5ccc(O)c4OC2C(=O)CC[C@@]3(O)[C@H]1C5 (stereo partly specified)
inactive: locus YAL013W, strain DEP1, hits give low values 1.01 | locus YAL021C, strain ccr4, hits give low values 0.935 | locus YAL026C, strain drs2, hits give low values 0.979 | locus YAL030W, strain snc1, hits give low values 0.974 | locus YBL061C, strain skt5, hits give low values 0.978 | locus YBR009C, strain hhf1, hits give low values 0.987 | locus YBR021W, strain FUR4, hits give low values 1.01 | locus YBR023C, strain chs3, hits give low values 0.972 | locus YBR171W, strain sec66, hits give low values 0.974 | locus YBR229C, strain ROT2, hits give low values 1 | locus YBR231C, strain swc5, hits give low values 0.969 | locus YBR279W, strain paf1, hits give low values 0.955 | locus YCL011C, strain gbp2, hits give low values 0.941 | locus YCL016C, strain dcc1, hits give low values 0.986 | locus YCL029C, strain bik1, hits give low values 0.996 | locus YCL061C, strain MRC1, hits give low values 0.979 | locus YCL069W, strain vba3, hits give low values 0.946 | locus YCR088W, strain abp1, hits give low values 0.98 | locus YDL005C, strain med2, hits give low values 0.943 | locus YDL035C, strain GPR1, hits give low values 1.02 | locus YDL040C, strain nat1, hits give low values 0.967 | locus YDL074C, strain BRE1, hits give low values 1.05 | locus YDL101C, strain DUN1, hits give low values 1.02 | locus YDL134C, strain PPH21, hits give low values 1 | locus YDL185W, strain tfp1, hits give low values 1.01 | locus YDL192W, strain arf1, hits give low values 0.988 | locus YDR001C, strain nth1, hits give low values 0.971 | locus YDR069C, strain doa4, hits give low values 0.943 | locus YDR101C, strain arx1, hits give low values 0.989 | locus YDR137W, strain rgp1, hits give low values 0.959 | locus YDR150W, strain NUM1, hits give low values 1 | locus YDR159W, strain sac3, hits give low values 0.962 | locus YDR162C, strain NBP2, hits give low values 1.01 | locus YDR195W, strain ref2 0.955 | locus YDR297W, strain sur2, hits give low values 0.962 | locus YDR318W, strain mcm21, hits give low values 1 | locus YDR334W, strain swr1, hits give low values 0.95 | locus YDR335W, strain msn5, hits give low values 0.974 | locus YDR388W, hits give low values 1 | locus YDR392W, strain spt3, hits give low values 0.877 | locus YDR502C, strain sam2, hits give low values 0.984 | locus YEL003W, strain gim4, hits give low values 0.936 | locus YEL037C, strain rad23, hits give low values 0.954 | locus YEL061C, strain CIN8 (second series), hits give low values 0.962 | locus YEL061C, strain CIN8, hits give low values 1.01 | locus YER015W, strain faa2, hits give low values 0.97 | locus YER016W, strain bim1, hits give low values 0.972 | locus YER110C, hits give low values 0.992 | locus YER111C, strain swi4, hits give low values 0.97 | locus YER155C, strain BEM2 (second series), hits give low values 0.979 | locus YER155C, strain BEM2, hits give low values 1.01 | locus YER167W, strain BCK2, hits give low values 0.989 | locus YFR010W, strain ubp6, hits give low values 0.953 | locus YGL078C, strain dbp3, hits give low values 1 | locus YGL086W, strain mad1, hits give low values 0.993 | locus YGL167C, strain pmr1, hits give low values 0.961 | locus YGL173C, strain kem1, hits give low values 0.971 | locus YGL227W, strain vid30, hits give low values 0.97 | locus YGL240W, strain doc1, hits give low values 0.961 | locus YGL248W, strain PDE1, hits give low values 1.01 | locus YGL253W, strain hxk2, hits give low values 0.974 | locus YGR078C, strain PAC10, hits give low values 1.03 | locus YGR135W, strain pre9, hits give low values 0.99 | locus YGR229C, strain SMI1, hits give low values 1 | locus YGR252W, strain gcn5, hits give low values 0.997 | locus YHR013C, strain ard1, hits give low values 0.926 | locus YHR027C, strain rpn1, hits give low values 0.97 | locus YHR030C, strain SLT2, hits give low values 1 and 0.989 | locus YHR079C, strain IRE1 (second series), hits give low values 1 | locus YHR094C, strain hxt1, hits give low values 1 | locus YHR129C, strain ARP1, hits give low values 1.01 | locus YHR142W, strain chs7, hits give low values 0.946 | locus YHR200W, strain rpn10, hits give low values 0.998 | locus YIL066C, strain RNR3, hits give low values 1.01 | locus YIL073C, strain SPO22, hits give low values 1.02 | locus YIL125W, strain kgd1, hits give low values 0.997 | locus YIR030C, strain dcg1, hits give low values 0.997 | locus YJL092W, strain hpr5, hits give low values 0.957 | locus YJL095W, strain BCK1 (second series), hits give low values 0.978 | locus YJL095W, strain BCK1, hits give low values 1.02 and 1 | locus YJL115W, strain asf1, hits give low values 0.957 | locus YJL129C, strain trk1, hits give low values 0.917 | locus YJL134W, strain LCB3, hits give low values 1.01 | locus YJL154C, strain vps35, hits give low values 0.971 | locus YJL164C, strain tpk1, hits give low values 0.984 | locus YJL166W, strain qcr8, hits give low values 0.959 | locus YJL168C, strain set2, hits give low values 1 | locus YJL187C, strain SWE1 (second series), hits give low values 1.03 | locus YJL187C, strain SWE1, hits give low values 0.964 | locus YJR043C, strain POL32, hits give low values 1.03 | locus YJR066W, strain TOR1, hits give low values 0.949
